We go through 16 compounds from PMC5540273 (PLoS ONE, 2017).

Holding throughout (conditions): concentration: 1 μM, replicates: in singlicate; n = 1
The subject of experiment [1] is T1, MLK1.
T1 construct: gene MAP3K9

Experiment [2] relates to MLK2.
Experiment [3] concerns MLK3.
Experiment [4] relates to MRCKA.
Experiment [5] deals with T2, MRCKB.
T2 construct: gene CDC42BPB

The test system of experiment [6] is MST1R.
Experiment [7] concerns T3, MST1.
T3 construct: gene STK4

The test system of experiment [8] is T4, MST2.
T4 construct: gene STK3

Experiment [9] deals with T5, MST3.
T5 construct: gene STK24

The test system of experiment [10] is MST4.
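Also: KINOMEscan kinase panel screen.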

For the compound `Cn1cc(-c2ccc3c(c2)CCN3C(=O)Cc2cc(F)cc(F)c2F)c2c(N)ncnc21` [GSK2634140], the “%Inh” value came out at 38% in experiment [1]; 0% in experiment [2]; 54% in experiment [3]; 0% in experiment [4]; 0% in [5]; 43% in experiment [6]. Also, the “%Inh” value turned out to be 85% in experiment [7], 42% in experiment [8], 4% in experiment [9] and 0% in experiment [10].

Turning to `COc1cc(Nc2nccc(N3CCC(NC(=O)Nc4ccc5c(c4)OCO5)C3)n2)cc(OC)c1OC` (stereo not shown) [GSK1379766], the “%Inh” value in experiment [1] was found to be 36%; in [2], 0%; in experiment [3], 46%; in experiment [4], 11%; in experiment [5], 0%; in experiment [6] it was 39%. The “%Inh” value came out at 0% in experiment [7], 32% in experiment [8], 0% in experiment [9] and 0% in experiment [10].

In the case of `O=C(O)C(F)(F)F.O=c1[nH]ccc2nc(N[C@@H]3CCNC3)nc(Nc3cc(Cl)cc(Cl)c3)c12` [GSK2188764], the “%Inh” value in [1] worked out at 95.7%; in experiment [2] it was 0%; in experiment [3], 88%; in experiment [4], 24%; in experiment [5], 35%; in experiment [6], 11%. Also, the “%Inh” value in [7] was 86%; in experiment [8] it was 80%; in [9], 85%; in [10], 91.1%.

As to `COc1ccc(NC(=O)c2ccoc2)cc1-c1ccc(C(=O)NCC2CC2)cc1` [GW810437], the “%Inh” value stood at 0% in [1]; 25% in experiment [2]; 0% in experiment [3]; 0% in experiment [4]; 19% in experiment [5]; 0% in [6]. The “%Inh” value was 22% in [7], 8% in [8], 1% in experiment [9] and 0% in experiment [10].

`CN(C)CCOc1ccc(-c2cc(-c3ccc(Cl)c(O)c3)c(-c3ccncc3)[nH]2)cc1.Cl.Cl` [SB-684387]: the “%Inh” value in experiment [1] is 0%; in [2], 0%; in experiment [3], 0%; in experiment [4], 8%; in experiment [5] it was 5%; in [6], 34%. Moreover, the “%Inh” value in experiment [7] was 0%; in experiment [8], 17%; in experiment [9] it was 0%; in experiment [10] it was 0%.

Turning to `CN(C)c1ncnc2nc[nH]c12` [SKF-31736], the “%Inh” value in [1] came out at 0%; in [2] it was 0%; in experiment [3], 0%; in experiment [4], 11%; in [5] it was 0%; in experiment [6], 0%. The “%Inh” value in [7] was 0%; in [8] it was 0%; in [9], 19%; in experiment [10] it was 1%.

Regarding `Cc1ccccc1CC(=O)N1CCc2cc(-c3cn(C)c4ncnc(N)c34)ccc21` [GSK2603346], the “%Inh” value in experiment [1] was 7%; in experiment [2], 0%; in [3] it was 18%; in experiment [4], 0%; in [5] it was 0%; in [6], 46%. In addition, the “%Inh” value in [7] was found to be 97%; in experiment [8], 0%; in experiment [9], 46%; in [10], 54%.

Turning to `Cl.Cl.NC(CNC(=O)c1cc(Br)c(-c2ccnc3[nH]ccc23)s1)c1ccccc1` (stereo not shown) [GSK1322949], the “%Inh” value is on record as 0% in experiment [1]; 0% in [2]; 0% in experiment [3]; 29% in experiment [4]; 93.7% in [5]; 5% in experiment [6]. In addition, the “%Inh” value in experiment [7] was 0%; in [8], 26%; in [9] it was 5%; in experiment [10], 3%.

Turning to `Cc1cc(-c2c(-c3ccc(F)cc3)ncn2CCCN2CCOCC2)nc(N)n1` [SB-222517], the “%Inh” value is given as 5% in experiment [1]; 49% in [2]; 0% in experiment [3]; 0% in [4]; 20% in [5]; 18% in experiment [6]. The “%Inh” value in experiment [7] is reported as 13%; in [8], 20%; in experiment [9] it was 5%; in [10] it was 1%.

As for `Cc1ccc(NC(=O)c2cccc(N3CCCCC3)c2)cc1-c1ccc(C(=O)NCC2CC2)cc1` [GSK1917008], the “%Inh” value in experiment [1] worked out at 0%; in experiment [2] it was 17%; in experiment [3], 12%; in experiment [4] it was 17%; in experiment [5], 0%; in experiment [6], 37%. Besides, the “%Inh” value was determined as 13% in experiment [7], 34% in experiment [8], 13% in [9] and 1% in [10].

As to `Cc1ccc(NC(=O)c2ccnc(N3CCCCC3)c2)cc1-c1ccc(C(=O)NCC2CC2)cc1` [GW775610], the “%Inh” value in [1] was found to be 0%; in [2] it was 0%; in experiment [3], 4%; in [4], 0%; in experiment [5] it was 9%; in experiment [6], 4%. Also, the “%Inh” value in experiment [7] is 13%; in experiment [8] it was 32%; in [9], 30%; in experiment [10] it was 0%.

`Cl.N#CCc1ccc(Nc2nccc(Nc3ccc(Oc4ccccc4)cc3)n2)cc1` [GW639905]: the “%Inh” value in experiment [1] stood at 0%; in experiment [2], 0%; in [3], 0%; in experiment [4], 6%; in experiment [5], 0%; in [6] it was 2%. Further, the “%Inh” value came out at 20% in [7], 0% in experiment [8], 0% in experiment [9] and 0% in experiment [10].

For `CS(=O)(=O)c1cccc(CNc2nc(Nc3ccc4c(c3)CCC(=O)N4)ncc2C(F)(F)F)c1`, the “%Inh” value worked out at 99.7% in experiment [1]; 93.9% in [2]; 96.4% in experiment [3]; 0% in [4]; 0% in experiment [5]; 1% in experiment [6]. Moreover, the “%Inh” value was found to be 0% in experiment [7], 11% in experiment [8], 0% in experiment [9] and 25% in experiment [10].

Turning to `O=C(O)C(F)(F)F.O=c1[nH]ccc2nc(N[C@@H]3CCNC3)nc(Nc3ccc4c(c3)S(=O)(=O)CC4)c12` [GSK2181306], the “%Inh” value in [1] turned out to be 79%; in experiment [2] it was 9%; in experiment [3], 61%; in [4], 26%; in experiment [5], 54%; in experiment [6] it was 1%. The “%Inh” value in experiment [7] was 95.9%; in experiment [8], 80%; in [9], 96.6%; in [10], 95.5%.

Turning to `N#CC1(c2cccc(C(=O)Nc3cccc(Oc4ccc5nc(NC(=O)C6CC6)sc5n4)c3)c2)CC1`, the “%Inh” value in experiment [1] came to 1%; in experiment [2], 22%; in experiment [3] it was 17%; in experiment [4], 0%; in [5], 0%; in experiment [6], 0%. Further, the “%Inh” value in experiment [7] stood at 4%; in experiment [8] it was 8%; in [9], 0%; in experiment [10] it was 4%.

Take `O=C1NC(=O)C(c2ccccc2Cl)=C1Nc1cccc(Cl)c1` [SB-342409]: the “%Inh” value in [1] was 0%; in experiment [2], 28%; in experiment [3], 0%; in experiment [4] it was 11%; in [5], 14%; in experiment [6], 0%. The “%Inh” value in experiment [7] is 3%; in [8] it was 8%; in experiment [9] it was 0%; in [10], 0%.
